Screens: PubChem BioAssay, National Center for Advancing Translational Sciences (NCATS)
Sampled rows, rich in hits. Any-hit rate of the full collection: about 10%.
SARS PLpro yeast = SARS-CoV PLP inhibition in yeast | S. cerevisiae expressing SARS-CoV PLpro, growth rescue | Potency, µM (titrated, usually from 32.9 µM), actives largely listed as activators | 0.19% of 330,000 active | AID 485353; note: nearly all actives have a fitted effect of over 55% in size
NS1 inh = inhibitors of influenza NS1 protein function | Potency, µM (titrated, usually from 46.1 µM) | 0.4% of 270,000 active; note: actives are rising curves; nearly all actives have a fitted effect of over 50% in size
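Recovery from NS1-induced slow growth read by OD600 in budding yeast switched to galactose assay medium (pH 6.0, -URA) at 1:100 dilution. Compound 23 nl per well; the matching strain lacking NS1 serves as control.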
Pf growth 48h = inhibits P. falciparum growth in the first generation, 48 h; P. falciparum luciferase growth in erythrocytes, 48 h; Potency, µM (series often up to 28.7 µM), usual class: inhibitors; 5.9% of 310,000 active; active = well fitted inhibition curve with a large enough effect; inconclusive = small, poorly fitted or top-dose-only effect, or another doubt; inactive = no such curve, though single readings can be large or run the other way
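Erythrocytes infected with P. falciparum carrying an integrated firefly luciferase reporter (2% hematocrit, 0.1% parasitemia final) were exposed to compounds in RPMI 1640 with 0.5% Albumax at 37 C, 5% CO2. Growth inhibition was scored as reduced luminescence.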
Pf growth 96h = inhibits malaria parasite growth, 96 h; Potency, µM (highest dose often 28.7 µM), most hits filed as inhibitors; 6.9% of 320,000 active; P. falciparum luciferase reporter growth, 96 h; active = well fitted inhibition curve with a large enough effect; inconclusive = small, poorly fitted or top-dose-only effect, or another doubt; inactive = no such curve, though single readings can be large or run the other way
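Two-generation exposure (96 h) targets delayed-death phenotype. Reporter parasites carrying integrated firefly luciferase, in red cells at 2% hematocrit and 0.05% parasitemia final, kept at 37 C, 5% CO2; luminescence loss indicates inhibition.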
Of the large screens only hits and unclear results are named; the others gave an inactive call. Unless noted, calls come from the whole dose curve.

Cc1ccc(C(=O)O)cc1NC(=S)NC(=O)Cc1ccccc1	none
CCOc1ccc(-c2[nH]ncc2Oc2cccc(OC)c2)c(O)c1	Pf growth 48h inconclusive, Pf growth 96h inconclusive
OCC1(CCCc2ccccc2)CCN(Cc2cnc(N3CCOCC3)s2)CC1	Pf growth 96h 9.3µM
CCCC(=O)Nc1nc(C)c(-c2csc(Nc3ccccc3C)n2)s1	Pf growth 48h 11.7µM, Pf growth 96h inconclusive
COc1cc2c(cc1OC)CN(C(=O)c1ccc(OC)c(S(=O)(=O)N3CCCC3)c1)CC2	Pf growth 48h 12µM, Pf growth 96h inconclusive (no result: NS1 inh)
Cc1cc(N/N=C/c2ccc3c(c2)OCO3)nc2ccccc12	Pf growth 48h inconclusive, Pf growth 96h 4.65µM
CNC(=S)NNC(=O)COc1ccc(C)c(C)c1	SARS PLpro yeast 13µM
COc1ccccc1-n1cnc2cc(C(=O)N3CCOCC3)ccc21	Pf growth 96h 9.3µM
COc1ccc(CNC(=O)CCCn2nc(C)c3c(C)n(-c4ccc(C)cc4)nc3c2=O)cc1	Pf growth 48h inconclusive, Pf growth 96h inconclusive
O=C(NCc1cccs1)C1CCCN(C(=O)Nc2ccccc2)C1 (stereo not drawn)	Pf growth 96h inconclusive
O=C(Nc1cc2c(cc1[N+](=O)[O-])OCCO2)c1cccnc1	none (no result: NS1 inh, Pf growth 48h, Pf growth 96h)
CCCN(C(=O)CSc1nc2c(cnn2-c2ccccc2)c(=O)[nH]1)C1CCS(=O)(=O)C1 (stereo not drawn)	Pf growth 48h 9.3µM, Pf growth 96h inconclusive
COc1ccc(C2=NS(=O)(=O)N(C)C(C(=O)N3CCC(C(N)=O)CC3)=C2)cc1	none
Cc1noc(C)c1C(=O)OC(C)C(=O)NC(C)c1ccc(Cl)cc1Cl (stereo not drawn)	none (no result: NS1 inh, Pf growth 48h, Pf growth 96h)
CCN1CCN(c2ccc(S(=O)(=O)N3CCCCC3)cc2NC(=O)c2cccc(C)c2)CC1	Pf growth 48h 11.7µM, Pf growth 96h inconclusive (no result: NS1 inh)
COc1ccc(S(=O)(=O)N2CCCCC2)cc1NC(=O)c1ccc(C)cc1	none (no result: NS1 inh)
O=C(O)c1ccc(Cl)c(S(=O)(=O)N2CCCC2)c1	none
O=C(COC(=O)C1CCC1)Nc1ncc(Cl)cc1Cl	none (no result: NS1 inh)
O=C(CN1C(=O)NC2(CCc3ccccc32)C1=O)c1c[nH]c2ccccc12 (stereo not drawn)	Pf growth 48h 8.28µM, Pf growth 96h inconclusive (no result: NS1 inh)
COc1cc(OC)cc(-c2nnc(SCc3ccc(C(=O)O)cc3)o2)c1	none
Oc1cc(Nc2ccccc2)cc2cccnc12	Pf growth 48h 2.1µM, Pf growth 96h 2.6µM (no result: NS1 inh)
CCC1(c2ccc(OC)cc2)NC(=O)N(CC(=O)NC2CCCCC2C)C1=O (stereo not drawn)	Pf growth 96h inconclusive (no result: NS1 inh)
O=S(=O)(c1ccc(NC(=S)N/N=C/c2c3ccccc3cc3ccccc23)cc1)N1CCOCC1	Pf growth 48h 3.3µM, Pf growth 96h inconclusive
NC(N)=N/N=C/c1ccc(OCc2ccccc2Cl)cc1	Pf growth 48h 0.147µM, Pf growth 96h 0.131µM
Cc1cccc(C)c1NC(=O)CCCn1nc(C)c2c(C)n(-c3ccccc3)nc2c1=O	Pf growth 96h 12µM
C[C@]12CC(O)C3C(CCC4=CC(=O)CC[C@@]43C)C1CCC2c1csc(-c2ccccc2)n1 (stereo partly drawn)	Pf growth 48h 5.2µM, Pf growth 96h inconclusive
COc1cc2c(-c3ccc4cc[nH]c4c3)c(-c3ccc(C#N)cc3)oc(=O)c2cc1OC	Pf growth 48h 9.28µM, Pf growth 96h inconclusive (no result: NS1 inh)
CCOC(=O)C1=C(CSc2nc3ccccc3s2)NC(=O)NC1c1cc(C)ccc1C (stereo not drawn)	Pf growth 48h inconclusive, Pf growth 96h 9.3µM
Cc1cccc(NC(=S)NC2CCSc3ccccc32)c1 (stereo not drawn)	Pf growth 48h 12µM, Pf growth 96h inconclusive
O=C(/C=C/Sc1ccc(C(F)(F)F)cn1)c1ccccc1	Pf growth 48h inconclusive
N#Cc1cccc(NC(=O)CCNS(=O)(=O)c2ccc3[nH]c(=O)oc3c2)c1	Pf growth 96h inconclusive
O=C1C2CC=C(Cl)CC2C(=O)N1CCCCCCN1C(=O)C2CC=C(Cl)CC2C1=O (stereo not drawn)	Pf growth 96h 12µM (no result: Pf growth 48h)
CCN1CCN(CCCNC(=O)c2ccccc2NC(=O)C2=C(C)OCCS2)CC1	Pf growth 96h inconclusive
CCOC(=O)C1CCN(C(=O)c2oc3ccc4c(c3c2C)C(O)CC2(CCCCC2)O4)CC1 (stereo not drawn)	Pf growth 48h inconclusive
O=C1C2CC=C(Cl)CC2C(=O)N1CCN1CCOCC1 (stereo not drawn)	none (no result: Pf growth 48h)
CCN(CC)c1ccc(S(=O)(=O)N2CCOCC2)cc1NC(=O)CSC(=S)N1CCCC1	Pf growth 48h inconclusive, Pf growth 96h 10.4µM
CCOc1ncccc1C(=O)N(C)CC(=O)Nc1ccc(C)cc1	none
CN(C)c1ccc(NC(=O)C[n+]2ccccc2)cc1	none
